This is an account of results in PubChem BioAssay (NCATS).

A number with no mark means an inactive call. Records with an inconclusive call do not appear. Calls of active or inactive are those of the source. Unless noted, the call rests on the fitted dose curve; in most records, active means well fitted curve in the direction sought with a large enough effect; inconclusive means small, poorly fitted or top-dose-only effect, or another doubt; inactive means no such curve, though single readings can be large; an effect the other way counts as inactive or inconclusive. Some results are limits rather than exact numbers.

A short description of test [1]: Cell Viability - BJ (AID 421; calls by dose curve;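 further: potency means the concentration at half of the fitted maximal effect; cells exposed to compound for 40 hours at 37 °C before readout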). The note with it: BJ fibroblast viability, qHTS. In a few lines:
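Luminescent ATP signal (CellTiter-Glo, 20 min at room temperature) served as the read-out of viable BJ cells after 40 hours of compound treatment. Responses were scaled between DMSO and 100 uM tamoxifen, and AC50 values were obtained by Hill modeling.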

Test [2] is described as follows: Cell Viability - Jurkat (AID 426;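 active means dose-dependent loss of cell ATP signal giving a full or clear fitted curve, ranked by lower potency value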; further: potency means the concentration at half of the fitted maximal effect). The conditions noted are these: qHTS. An outline of the steps:
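Cytotoxicity taken as drop in cellular ATP (CellTiter-Glo luminescence, 20 min room temperature) after 40 hr, 37C treatment of 5000 Jurkat Clone E6-1 cells per well; concentration-response fitted with Hill equation for AC50.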
Background: qHTS replaces the single test concentration by a dilution series.

A short description of test [3]: Cell Viability - Hek293 (AID 427;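 active means compounds whose dose-response curve shows a full or clear partial loss of cell viability, called from curve shape rather than a numeric limit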;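 further: potency means the concentration at half of the fitted maximal effect; cells exposed to compound for 40 hours at 37 °C before reading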). The conditions noted are these: qHTS. An outline of the steps: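 Luminescent ATP read-out (CellTiter-Glo, 20 min RT) after 40 hr compound exposure at 37 °C in complete medium. Signal normalized to DMSO (basal) and 100 uM tamoxifen (100% inhibition); concentration-response fitted with the standard Hill equation to give AC50.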
A short description of test [4]: Cell Viability - HepG2 (AID 433; calls by dose curve;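 further: potency means the concentration at half of the fitted maximal effect; potency for ATP loss meaning cytotoxicity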). The conditions noted are these: qHTS. An outline of the steps:
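HepG2 cells, 1500 per well, treated 40 hr at 37 °C in complete medium; viability from intracellular ATP by CellTiter-Glo luminescence. Normalized to DMSO and 100 uM tamoxifen; AC50 from Hill fit of qHTS concentration-response.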

Test [5] is described as follows: Cell Viability - SK-N-SH (AID 435; calls by dose curve; further: potency means the concentration at half of the fitted maximal effect). The note with it: SK-N-SH neuroblastoma cell viability qHTS. In a few lines: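 SK-N-SH neuroblastoma cells (1500/well) treated 40 h at 37 °C in complete medium; viability read as cellular ATP by CellTiter-Glo luminescence. Normalized to DMSO and 100 uM tamoxifen; AC50 from Hill fits of qHTS concentration-response.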
Test [6] deals with Glucocorticoid receptor (Homo sapiens) (UniProt P04150). In words: GR-GFP Redistribution (AID 450;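 active means compounds whose dose series gives a full or clear partial fitted curve of increased nuclear translocation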; further: potency means the concentration at half of the fitted maximal effect). The note with it: U2OS GR-GFP nuclear translocation, laser cytometry, 2 h.
Sequence of Glucocorticoid receptor (Homo sapiens) (P04150 whole entry, looked up): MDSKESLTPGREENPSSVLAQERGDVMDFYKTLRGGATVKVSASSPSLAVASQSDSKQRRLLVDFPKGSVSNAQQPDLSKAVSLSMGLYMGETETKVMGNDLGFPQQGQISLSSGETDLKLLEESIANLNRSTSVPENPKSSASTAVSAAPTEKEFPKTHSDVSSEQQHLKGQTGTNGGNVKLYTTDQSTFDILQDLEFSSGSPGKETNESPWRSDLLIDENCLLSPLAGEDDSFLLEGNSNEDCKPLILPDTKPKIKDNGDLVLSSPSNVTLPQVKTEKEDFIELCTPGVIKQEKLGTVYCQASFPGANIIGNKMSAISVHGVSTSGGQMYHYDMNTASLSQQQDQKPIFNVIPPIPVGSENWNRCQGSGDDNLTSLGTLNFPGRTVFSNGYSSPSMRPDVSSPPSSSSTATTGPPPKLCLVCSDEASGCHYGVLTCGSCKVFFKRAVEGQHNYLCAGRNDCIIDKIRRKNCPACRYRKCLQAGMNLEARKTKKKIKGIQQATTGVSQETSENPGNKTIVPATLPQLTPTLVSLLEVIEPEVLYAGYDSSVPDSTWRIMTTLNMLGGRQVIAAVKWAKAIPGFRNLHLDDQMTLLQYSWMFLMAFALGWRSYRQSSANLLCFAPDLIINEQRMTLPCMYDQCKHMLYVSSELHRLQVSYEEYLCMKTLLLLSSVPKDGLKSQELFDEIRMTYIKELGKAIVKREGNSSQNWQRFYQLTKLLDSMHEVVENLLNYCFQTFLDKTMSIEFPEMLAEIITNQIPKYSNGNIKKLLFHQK
Test [7] addresses Mitogen-activated protein kinase 10 (Mus musculus) (UniProt Q61831). In words: JNK3 AlphaScreen Assay (AID 530; active means well fitted curve in either direction with a large enough effect, not every such curve was filed as active;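 further: kinase came from lysate of stimulated human HepG2 cells; signal reports phosphorylation of biotinylated GST-cJun 1-79 at Ser73 with 10 µM ATP; on the % scale 0 is the no-effect control and ±100 the full control effect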). The note with it: JNK3 lysate, c-Jun phosphorylation; series mostly up to 25.6 µM. An outline of the steps:
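Activity was read by AlphaScreen after JNK3-containing HepG2 lysate (cytokine pre-activated) phosphorylated biotinylated GST-cJun with 10 uM ATP at room temperature. Phospho-Ser73 cJun antibody with Protein-A acceptor beads provided detection.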

A short description of test [8]: Cell Viability - N2a (AID 540). Further: nearly all actives have a fitted effect of over 45% in size. Further: potency means the concentration at half of the fitted maximal effect.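 On activity change, negative = cytotoxicity: plate controls were DMSO alone for no effect and tamoxifen control for full effect.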 The conditions noted are these: N2a mouse neuroblastoma cell viability; activity change, negative = cytotoxicity: at 92.2 µM (top of the series). An outline of the steps:
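CellTiter-Glo ATP luminescence, read 20 min after reagent at room temperature, reported viability following 40 h compound treatment at 37 °C. N2a mouse neuroblastoma cells seeded 1500/well; Hill equation gave AC50.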

Test [9] in a line: Cell Viability - NIH 3T3 (AID 541). Further: nearly all actives have a fitted effect of over 25% in size. Further: potency means the concentration at half of the fitted maximal effect.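 On activity change, negative = cytotoxicity: plate controls were DMSO alone for no effect and tamoxifen positive control for full effect.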 The conditions noted are these: NIH 3T3 cell viability, qHTS; activity change, negative = cytotoxicity: at 92.2 µM (top of the series). An outline of the steps:
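Intracellular ATP (CellTiter-Glo luminescence, 20 min at room temperature) measured after 40 hr compound exposure at 37 °C of 1000 NIH 3T3 mouse fibroblasts/well in complete medium; AC50 derived by Hill-equation modelling of qHTS concentration-response curves.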

A short description of test [10]: Cell Viability - H-4-II-E (AID 543). Further: nearly all actives have a fitted effect of over 35% in size. Further: potency means the concentration at half of the fitted maximal effect. The note with it: H-4-II-E rat hepatoma viability; series mostly up to 92.2 µM. An outline of the steps:
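CellTiter-Glo luminescence (intracellular ATP) measured after 40 h compound exposure at 37 °C in H-4-II-E rat hepatoma cells seeded at 1500/well. Values are AC50s fitted with the standard Hill equation.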

Test [11] can be described thus: Cell Viability - SH-SY5Y (AID 544). Further: nearly all actives have a fitted effect of over 55% in size. Further: potency means the concentration at half of the fitted maximal effect.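 On viability change, negative = cytotoxic: 0% = DMSO alone and -100% = 100 µM tamoxifen.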 The conditions noted are these: SH-SY5Y neuroblastoma cell viability; viability change, negative = cytotoxic: at 92.2 µM (top of the series). An outline of the steps: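 Cytotoxicity measured via ATP-dependent luciferase luminescence (CellTiter-Glo) following 40 h, 37 °C exposure of 1500 SH-SY5Y cells per well. Concentration-response data were fitted with the standard Hill equation to give AC50.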

Test [12] in a line: Cell Viability - Renal Proximal Tubule (AID 545). Further: nearly all actives have a fitted effect of over 40% in size. Further: potency means the concentration at half of the fitted maximal effect.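 On activity change, negative = cytotoxicity: 0% = DMSO only and -100% = 100 µM tamoxifen.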 The note with it: renal proximal tubule cells viability, primary cells of rat origin; activity change, negative = cytotoxicity: at 91.7 µM (top of the series). In a few lines:
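Rat renal proximal tubule primary cells, 1000/well, exposed to compounds for 40 hr at 37 °C in complete medium; cellular ATP read by CellTiter-Glo luminescence. AC50 from concentration-response fitted with standard Hill equation.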

Test [13] can be described thus: Cell Viability - MRC5 (AID 434; calls by dose curve;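 further: potency means the concentration at half of the fitted maximal effect; potency reflects cytotoxicity seen as loss of intracellular ATP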). The conditions noted are these: MRC5 lung fibroblast viability, qHTS. In a few lines:
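ATP luminescence read-out (CellTiter-Glo, 20 min RT) after 40 hr, 37 °C compound exposure of 1500 MRC5 cells/well. Data normalized to DMSO (basal) and 100 uM tamoxifen (100% inhibition); AC50 from standard Hill equation.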

Test [14] in a line: Cell Viability - HUV-EC-C (AID 542). Further: on the % scale 0 is the no-effect control and ±100 the full control effect; nearly all actives have a fitted effect of over 35% in size. The note with it: HUV-EC-C endothelial cell viability, qHTS; series mostly up to 92.2 µM. An outline of the steps:
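CellTiter-Glo luminescence measured ATP loss in HUV-EC-C cells (1000/well) after 40 hr compound exposure at 37 °C, in complete culture medium. Concentration-response data were Hill-fitted to give AC50.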

Test [15] in a line: AP1 Signaling Pathway (AID 357; active means well fitted curve in either direction with a large enough effect, not every such curve was filed as active;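 further: ME-180 reporter cells stimulated with EGF at its EC50 level; on the % scale 0 is the no-effect control and ±100 the full control effect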). The conditions noted are these: ME-180 AP-1-bla reporter, EGF-induced, beta-lactamase ratio, 5 h; at 17.2 µM (top of the series). In a few lines: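 AP-1-bla ME-180 cells, Opti-MEM + 0.5% dialyzed FBS, plated overnight 37 °C. Cpd titration + EC50 EGF, 5 h 37 °C. CCF4 2.5 h RT; ex 405, em 460/530 ratio → %activity, AC50.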
Test [16] in a line: Stat Signaling Pathway (AID 446; active means well fitted curve in either direction with a large enough effect, not every such curve was filed as active;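 further: ME-180 cervical cancer cells given 40 pM IL-6 alongside compound; SIE-controlled beta-lactamase reporter measured as 460/530 nm FRET emission ratio; on the % scale 0 is the no-effect control and ±100 the full control effect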). The conditions noted are these: ME-180 (cervical carcinoma) SIE beta-lactamase reporter, IL-6 stimulated, 5 h; at 17.2 µM (top of the series). In a few lines: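 Compound effects on IL-6-induced STAT reporter activity were measured in ME-180 cells. After overnight culture, cells were co-treated with 40 pM IL-6 for 5 hrs before beta-lactamase substrate loading at room temperature.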

`COc1cccc2c1C(=O)c1c(O)c3c(c(O)c1C2=O)C[C@@](O)(C(=O)CO)C[C@@H]3O[C@H]1C[C@H](N)[C@H](O)[C@H](C)O1`: the Potency in [1] is 0.177 µM (active); in test [2], 0.0218 µM (active); in [3], 0.0255 µM (active); in test [4], more than 92 µM; in [5], 0.0168 µM (active); in test [6], more than 20.6 µM. In addition, the Potency in test [8] is 398 nM (active); in test [9], 79.4 nM (active); in test [10] it was 25.1 µM (active); in test [11] it was 12.6 nM (active); in test [12], 15.8 µM (active). Also, in [7], the molecule was classed as inactive.
For the molecule `O=C(O)CCCCC(=O)O`, the Potency in test [1], in test [2], in test [3], in test [4], in test [13] and in test [5] was more than 92 µM throughout. The molecule was classed as inactive in [7]. Further, the Potency entry in test [8], in [9], in [14], in test [10] and in test [11] was “inactive” each time. The activity change, negative = cytotoxicity in test [12] is 1.76%.
In the case of `CN(C)CCOc1ccccc1Cc1ccccc1`, in test [15], the activity change, negative = inhibition is 16.9%. Further, the activity, negative = inhibition in test [16] is -3.49%.
Consider `CCCCC(=O)O[C@]1(C(=O)CO)CC[C@H]2[C@@H]3CCC4=CC(=O)CC[C@]4(C)[C@H]3[C@@H](O)C[C@@]21C`, for which, in test [15], the activity change, negative = inhibition is 5.88%. For the same molecule, the activity, negative = inhibition in test [16] was -12.8%. For the same molecule, the Potency in [6] was 0.000459 µM (active).
